Measured values: PubChem BioAssay (NCI)
The panel holds about 79,000 compounds, 15% with a hit somewhere; the sample as a whole holds those more often. Values without a mark were called inactive. Activity calls are given as the source filed them. No stated cut-off is given here; in the data, active means growth inhibition above about 70%; inactive means the rest.

Key:
[1] = NCI Yeast Anticancer Drug Screen. Data for the rad52 strain (AID 147);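 further: 0% = growth of vehicle-treated control cultures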; conditions: S. cerevisiae rad52 mutant growth inhibition, hits give high values
In short: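 Screen used a yeast mutant impaired in DNA repair. After compound exposure, growth was measured. Values reflect inhibition compared with vehicle-treated cells.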

[2] = NCI Yeast Anticancer Drug Screen. Data for the rad50EPP+ strain (AID 151);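 further: 0% = growth of vehicle-treated control cultures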; conditions: S. cerevisiae rad50 mutant strain, hits give high values
In short: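 Exposing the rad50EPP+ strain to each compound, growth was compared with vehicle-only cultures to give inhibition.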

[3] = NCI Yeast Anticancer Drug Screen. Data for the mgt1 strain (AID 153); conditions: S. cerevisiae mgt1 mutant growth inhibition, hits give high values
In short: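 Genetically defined yeast (mgt1) treated with compound; inhibition of growth expressed against vehicle-treated controls.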

[4] = NCI Yeast Anticancer Drug Screen. Data for the rad50 strain (AID 155);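 further: 0% = growth of vehicle-only cultures of the same strain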; conditions: S. cerevisiae rad50 strain growth inhibition, hits give high values
In short: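 Cells are treated with compound, grown, and their growth is then scored against vehicle-only cultures of the same repair-deficient yeast strain.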

[5] = NCI Yeast Anticancer Drug Screen. Data for the mec2-1 strain (AID 157); conditions: S. cerevisiae mec2-1 strain, hits give high values
In short: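 Readout is yeast growth inhibition, normalised to vehicle-treated controls, in the mec2-1 strain exposed to compound.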

[6] = NCI Yeast Anticancer Drug Screen. Data for the rad14 strain (AID 159);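 further: 0% = growth of vehicle-treated control cultures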; conditions: S. cerevisiae rad14 strain growth inhibition, hits give high values
In short: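 Readout: yeast growth inhibition, referenced to vehicle-only cultures. Strain bears a defined alteration in DNA damage repair.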

[7] = NCI Yeast Anticancer Drug Screen. Data for the sgs1 mgt1 strain (AID 161);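 further: 0% = growth of cultures given vehicle only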; conditions: S. cerevisiae sgs1 mgt1 strain, hits give high values
In short: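 Growth of a repair-deficient yeast mutant was monitored after compound treatment and expressed as inhibition relative to vehicle-treated cultures.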

[8] = NCI Yeast Anticancer Drug Screen. Data for the CLN2oe strain (AID 163);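 further: 0% = growth of vehicle-only control cultures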; conditions: S. cerevisiae CLN2oe strain, hits give high values
In short: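 Values reflect how much compound exposure reduced yeast growth, referenced to vehicle-exposed cells. Assay organism is a strain with a defined genetic change affecting cell-cycle control.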

[9] = NCI Yeast Anticancer Drug Screen. Data for the cln2 rad14 strain (AID 165);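 further: 0% = growth equal to vehicle treated cultures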; conditions: S. cerevisiae cln2 rad14 strain, hits give high values
In short: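 Relative to vehicle controls, growth inhibition of compound-treated cln2 rad14 yeast was recorded.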

[10] = NCI Yeast Anticancer Drug Screen. Data for the bub3 strain (AID 167); conditions: S. cerevisiae bub3 mutant strain, hits give high values
In short: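 Part of a panel of yeast mutants defective in DNA damage repair or cell cycle regulation. Each strain is grown with compound, and inhibition is calculated relative to solvent-treated cultures.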

[11] = NCI Yeast Anticancer Drug Screen. Data for the wt2 strain (AID 169);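 further: 0% = growth of vehicle-treated yeast cultures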; conditions: S. cerevisiae wt2 strain growth inhibition, hits give high values
In short: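 Values express reduction in yeast growth under compound treatment, referenced to vehicle-treated cells.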

[12] = NCI Yeast Anticancer Drug Screen. Data for the mlh1 strain (AID 171);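 further: 0% = growth of vehicle-treated control cultures of the same strain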; conditions: S. cerevisiae mlh1 strain growth inhibition, hits give high values
In short: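 Steps: expose the defined-mutant yeast strain to compound; expose a parallel culture to vehicle; measure growth; express compound effect as inhibition relative to the vehicle culture.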

[13] = NCI Yeast Anticancer Drug Screen. Data for the sgs1 strain (AID 173);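 further: 0% = growth of vehicle-only control cultures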; conditions: S. cerevisiae sgs1 mutant, hits give high values
In short: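 Treat defined-mutant yeast with compound; measure growth; calculate inhibition relative to vehicle-treated cells.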

[14] = NCI Yeast Anticancer Drug Screen. Data for the mlh1 rad18 strain (AID 175); conditions: S. cerevisiae mlh1 rad18 strain growth inhibition, hits give high values
In short: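 Test agents were incubated with a yeast strain of defined genotype (DNA damage repair defect). Inhibition of growth was derived by comparison with vehicle-exposed cultures.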

[15] = NCI Yeast Anticancer Drug Screen. Data for the rad18 strain (AID 177); conditions: S. cerevisiae rad18 mutant growth inhibition, hits give high values
In short: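 A genetically defined yeast mutant impaired in DNA damage repair was treated with test compounds, then its growth was measured against cultures receiving vehicle alone.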

[16] = at 5.0 µM (retest, dose inferred, filed as 0.5)
[17] = at 50.0 µM (retest, dose inferred, filed as 5.0)

CC1=C(C(=O)NCc2ccccc2)C(c2ccccc2)C(C(=O)NCc2ccccc2)=C(C)N1 gave a growth inhibition ([1]; at 1.2 µM) of -3%, a growth inhibition ([1]; at 3.7 µM) of -4% and a growth inhibition ([1]; at 11.0 µM) of -4%. The growth inhibition ([1]; at 33.0 µM) was -20%, the growth inhibition ([1]; at 100.0 µM) was 85% (active) and the growth inhibition ([2]; at 1.2 µM) was -3%. The growth inhibition ([2]; at 3.7 µM) was -1%, the growth inhibition ([2]; at 11.0 µM) was 3% and the growth inhibition ([2]; at 33.0 µM) was 3%. It also gave a growth inhibition ([2]; at 100.0 µM) of 0%, a growth inhibition ([3]; at 1.2 µM) of -2% and a growth inhibition ([3]; at 3.7 µM) of -2%. The growth inhibition ([3]; at 11.0 µM) was -3%, the growth inhibition ([3]; at 33.0 µM) was 6% and the growth inhibition ([3]; at 100.0 µM) was 97% (active). For the same compound, the growth inhibition ([4]; at 1.2 µM) was -14%, the growth inhibition ([4]; at 3.7 µM) was 21% and the growth inhibition [4, 16] was 2%. The growth inhibition ([4]; at 11.0 µM) was 22%, the growth inhibition ([4]; at 33.0 µM) was 36% and the growth inhibition [4, 17] was 75% (active). For the same compound, the growth inhibition ([4]; at 50.0 µM) was 75.5% (active), the growth inhibition ([4]; at 100.0 µM) was 91% (active) and the growth inhibition ([5]; at 1.2 µM) was -1%. It also gave a growth inhibition ([5]; at 3.7 µM) of -4%, a growth inhibition [5, 16] of 11% and a growth inhibition ([5]; at 11.0 µM) of -3%. The growth inhibition ([5]; at 33.0 µM) was 18%, the growth inhibition [5, 17] was 81% (active) and the growth inhibition ([5]; at 50.0 µM) was 93.3% (active). For the same compound, the growth inhibition ([5]; at 100.0 µM) was 94% (active), the growth inhibition ([6]; at 1.2 µM) was 1% and the growth inhibition ([6]; at 3.7 µM) was 4%. The growth inhibition ([6]; at 11.0 µM) was 6%, the growth inhibition ([6]; at 33.0 µM) was 16% and the growth inhibition ([6]; at 100.0 µM) was 92% (active). The growth inhibition [7, 16] was -1%, the growth inhibition [7, 17] was 82% (active) and the growth inhibition ([7]; at 50.0 µM) was 70.7% (active). For the same compound, the growth inhibition ([8]; at 1.2 µM) was -5%, the growth inhibition ([8]; at 3.7 µM) was 1% and the growth inhibition ([8]; at 11.0 µM) was -2%. It also gave a growth inhibition ([8]; at 33.0 µM) of 4%, a growth inhibition ([8]; at 100.0 µM) of 63% and a growth inhibition [9, 16] of -7%. For the same compound, the growth inhibition [9, 17] was 51%, the growth inhibition ([9]; at 50.0 µM) was 11.4% and the growth inhibition ([10]; at 1.2 µM) was -1%. The growth inhibition ([10]; at 3.7 µM) was 1%, the growth inhibition [10, 16] was 6% and the growth inhibition ([10]; at 11.0 µM) was 0%. The growth inhibition ([10]; at 33.0 µM) was 45%, the growth inhibition [10, 17] was 84% (active) and the growth inhibition ([10]; at 50.0 µM) was 87.8% (active). The growth inhibition ([10]; at 100.0 µM) was 94% (active), the growth inhibition ([11]; at 1.2 µM) was -1% and the growth inhibition ([11]; at 3.7 µM) was 7%. The growth inhibition ([11]; at 11.0 µM) was -3%, the growth inhibition ([11]; at 33.0 µM) was 10% and the growth inhibition ([11]; at 100.0 µM) was 91% (active). The growth inhibition ([12]; at 1.2 µM) was -4%, the growth inhibition ([12]; at 3.7 µM) was -3% and the growth inhibition ([12]; at 11.0 µM) was -3%. For the same compound, the growth inhibition ([12]; at 33.0 µM) was 8%, the growth inhibition ([12]; at 100.0 µM) was 96% (active) and the growth inhibition ([13]; at 1.2 µM) was -1%. For the same compound, the growth inhibition ([13]; at 3.7 µM) was -2%, the growth inhibition ([13]; at 11.0 µM) was 5% and the growth inhibition ([13]; at 33.0 µM) was 40%. The growth inhibition ([13]; at 100.0 µM) was 93% (active), the growth inhibition [14, 16] was 4% and the growth inhibition [14, 17] was 82% (active). The growth inhibition ([14]; at 50.0 µM) was 93.1% (active), the growth inhibition ([15]; at 1.2 µM) was 2% and the growth inhibition ([15]; at 3.7 µM) was 3%. For the same compound, the growth inhibition ([15]; at 11.0 µM) was 7%, the growth inhibition ([15]; at 33.0 µM) was 60% and the growth inhibition ([15]; at 100.0 µM) was 96% (active).
